Measured values reported in PubChem BioAssay (NCATS).
Results filed as inconclusive are left out. Entries that show only a call come without a potency. The source made the active and inactive calls. The call rests on the fitted dose curve; in most records, active means well fitted inhibition curve with a large enough effect; inconclusive means small, poorly fitted or top-dose-only effect; inactive means flat fitted curve, though single readings scatter.

Each molecule was assayed against Aldehyde dehydrogenase, mitochondrial (Homo sapiens) (UniProt P05091) (assay: qHTS for Inhibitors of the Aldehyde Dehydrogenase Family (ALDH2) Primary screen (AID 2061308; further: nearly all actives have a fitted effect of over 55% in size)). Settings: ALDH2 enzyme inhibition qHTS, 1536-well; series mostly up to 56 µM.

SMILES	Potency
CC1CN(c2cc3c(cc2F)c(=O)c(C(=O)O)cn3-c2ccc(F)cc2F)CCN1 (stereo not given)	inactive
Cc1ccc(S(=O)(=O)Nc2cccc3cccnc23)cc1	inactive
COc1nccc(-c2nc(Nc3ccc(F)c(F)c3)c3ccccc3n2)c1Cl	inactive
CSc1ccc(CNc2ncnc3ccc(-c4c(C)noc4C)cc23)cc1	inactive
COc1cc(F)c(S(=O)(=O)N2CCN(S(=O)(=O)c3ccc4c(c3)OCCO4)CC2)c(F)c1	inactive
Cn1ccc2cc(-c3ccc4ncnc(NCc5cccnc5)c4c3)ccc21	inactive
Cc1ccc(S(=O)(=O)Nc2cnccc2C(=O)Nc2nc(-c3ccc(C)c(C)c3)cs2)cc1	inactive
CC(=O)Nc1nc(-c2ccc3c(c2)CCN3C(=O)c2ccccc2C)c(C)s1	inactive
COc1ccc(C2=Nn3c(nnc3-c3ccccc3Cl)SC2)cc1OC	inactive
O=C(O)c1ccc(-c2noc(-c3ccccc3C(F)(F)F)n2)cc1	inactive
Cc1ccc(S(=O)(=O)n2cc(C(=O)Nc3nc(-c4ccccc4)cs3)c3ccccc32)cc1	inactive
CCOC(=O)c1ccc(-n2cnc3c(c2=N)C(c2cccc(OC)c2)c2c(ccc4ccccc24)O3)cc1 (stereo not given)	inactive
C=C(C)c1cc2c(s1)c1cnn(Cc3ccccc3F)c(=O)c1n2C	inactive
N#Cc1ccc(C(=O)NCC(=O)OC(C(=O)Nc2cc(C(F)(F)F)ccc2Cl)c2ccccc2)cc1 (stereo not given)	inactive
CCOC(=O)c1ccc(-c2ccc3ncnc(NCc4csc(C)n4)c3c2)o1	inactive
CC1=C(C(=O)Nc2ccccc2C)C(c2ccccc2Br)N=C(Nc2nc3ccccc3o2)N1 (stereo not given)	inactive
Cc1cc(NC(=O)Nc2cccc(-c3ccncc3)n2)ccc1Cl	inactive
CCC1=CC2CN(C1)Cc1c([nH]c3ccccc13)[C@@](C(=O)OC)(c1cc3c(cc1OC)N(C)[C@H]1[C@@](O)(C(=O)OC)[C@H](OC(C)=O)[C@]4(CC)C=CCN5CC[C@]31[C@@H]54)C2 (stereo not given in full)	inactive
CCN(CC)CCCCn1c(-c2ccccc2)nc2c(N(CCOC)CCOC)nc(C)nc21	inactive
FC(F)(F)c1cccc(N2CCN(C(=S)Nc3ncnc4ccccc34)CC2)c1	inactive

SMILES	Potency
COc1ccc(C2=Nn3c(nnc3-c3ccccc3F)SC2)cc1OC1CCCC1	inactive
Fc1cccc(-c2nc3ccccc3s2)c1	inactive
Cc1cc(C)n2ncc(C(=O)Nc3ccccc3Sc3ccccc3)c2n1	inactive
Oc1ccc(-c2ccccc2F)c2cccnc12	inactive
O=C(Nc1ccc(Cl)c(S(=O)(=O)N2CCOCC2)c1)c1ccc(S(=O)(=O)N2CCCCC2)cc1	inactive
Cc1cc(N[S+](=O)([O-])c2ccc(NC(=O)Cc3ccc(F)c(C(F)(F)F)c3)cc2)no1	inactive
CC(=O)N1CCN(C(=O)COC(=O)c2ccc([S+](C)(=O)[O-])c([N+](=O)[O-])c2)CC1	inactive
CCCn1c(C)nc2c(NCC(C)(C)CN(C)C)nc(C)nc21	inactive
CC(=O)Nc1sc2c(c1-c1nc3ccccc3s1)CCNC2	inactive
CC(=O)Nc1ccc(NC(=S)NC(=O)c2ccc(C(C)(C)C)cc2)cc1	inactive
O=C1CCCC2=C1C(c1[nH]ncc1Cl)N=C(Nc1nc3cc([S+](=O)([O-])N4CCOCC4)ccc3o1)N2 (stereo not given)	inactive
Cc1ccc(S(=O)(=O)N(C)c2cccc3cccnc23)cc1	inactive
Cc1ccc(S(=O)(=O)Nc2cccc(C(=O)Nc3nc(-c4ccc(Cl)cc4)cs3)c2)cc1	inactive
CC(=O)c1cccc(NC(=O)Nc2nnc(-c3ccncc3)s2)c1	inactive
Cc1ccc(-c2cnn(CC(=O)N(C)C(C)c3ccco3)c(=O)c2)cc1 (stereo not given)	inactive
COc1ccc(C2=Nn3c(nnc3-c3ccccc3OC)SC2)cc1OCC1CC1	inactive
NC(=O)C1CCN(c2nc(-c3ccccc3Br)cs2)CC1	inactive
Cc1ccccc1-c1nc(NCc2ccc(-c3cccnc3)cc2)c2ccccc2n1	inactive
COc1ccc(-c2nc3ccccc3n2Cc2ccccc2)cc1COc1ccc(NC(C)=O)cc1	inactive
Cc1cc(NS(=O)(=O)c2ccc(NC(=O)Cc3ccc(Cl)cc3Cl)cc2)no1	inactive
